Experimental data published in paper PMC12136788.
Where a chain is given by its changes, count along the chain named. The full ranking holds about 24,000 sequences; the median of “enrichment r” is about 0.99, and the highest 2% start at about 3.7. Only a selection was taken, and the highest values are over-represented in it overall.

T1: UNK ZnF1-3 (human, UniProt Q9C0B0 31-174)
T1 sequence: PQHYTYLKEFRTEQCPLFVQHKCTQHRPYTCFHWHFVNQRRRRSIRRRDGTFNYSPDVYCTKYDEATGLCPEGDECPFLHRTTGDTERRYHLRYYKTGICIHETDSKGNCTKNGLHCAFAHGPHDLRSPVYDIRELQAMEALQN

B1: chr14:79828021:79828022:+_ENSMUSG00000043881_ENSMUST00000061222|mus_mus|motif|central (ssRNA)
RNA: GGGAGUUCUACAGUCCGACGAUCAGGAUCAUAGCAGAGCAUGCGCUUACUGUUGACAGCGUAAAGAUAAUUCUGAACCACGGUUAGUUCAAAUGAAUAAAAGGAAUGUGGUACAGGAGCCACCAAUGCCCAUUGGUUCCUCUGCAACAGAGGAUUGAGCAUCA
B2: chr11:87794696:87794697:-_ENSMUSG00000020483_ENSMUST00000020775|mus_hu|motif|central (ssRNA)
RNA: GGGAGUUCUACAGUCCGACGAUCGCCUUUUAUUUUGUAUAGGGAAAGAAAGAGAAAAGGGAGAGGUGGGAGAGAUUUCCGGGUGCAAUACAACCAAAAAAUAUUUUUAAAGUCUUGAAAAAUAAACAUAAAGCAGCCUUCUUCCAACAGAGGAUUGAGCAUCA
B3: chr1:154935262:154935263:-_ENSG00000160691_ENST00000448116|hu_hu|motif|central (ssRNA)
RNA: GGGAGUUCUACAGUCCGACGAUCAUUUUGUGCUCAAGAAUAAGCAAUGGAAAAGAAAAUAGGAAAGUAAGUCUACAGCCCGGAAAUAUAUGCAUAUAAAACUUUAAAAGAAUGCAGUUCCAACUCUACAGAUGGUAUGUGGGGCAACAGAGGAUUGAGCAUCA
B4: chr3:49547525:49547526:-_ENSMUSG00000037892_ENSMUST00000035931|mus_mus|motif|central (ssRNA)
RNA: GGGAGUUCUACAGUCCGACGAUCGUUCAUAUGCUAAAAAUACAAGCAAAACUGUGAUAGCAUGCACAAGAGACAAAAGCGGAAGGUGAAUAAUUAUAGCCAAAAAAAGAGAGACAAUGCAGUCGAUACAAAUGUUCAAGUAUGCAACAGAGGAUUGAGCAUCA
B5: chr9:90322654:90322655:+_ENSG00000196730_ENST00000408954|hu_hu|FALSE|FALSE (ssRNA)
RNA: GGGAGUUCUACAGUCCGACGAUCAAAGAAAAGCGUAUAAGAAAUACACAUUUUGGAUAAAUAUGCACUUUUCUUUUUUAAAGGACAAUCAAUAUAGUAGUUAAAAAAAAUGUCAUUGAAAAGUUAGGAAUUCCAGCAAAAUUACAACAGAGGAUUGAGCAUCA
B6: chr20:5919097:5919098:-_ENSG00000089195_ENST00000203001|hu_hu|FALSE|FALSE (ssRNA)
RNA: GGGAGUUCUACAGUCCGACGAUCGUUCUUAUUCUUGGGAUAUGAAAAAACAAGUAGUAAUGGCAUUUAAAGUUUAAUUACUAACUGUAUAAUGCCUGAGAACAAAAUUCAGAGCAAUUCUCAAAAGGGUUAAGAGUCAGACUCCAACAGAGGAUUGAGCAUCA
B7: chr4:21667751:21667752:+_ENSMUSG00000028252_ENSMUST00000108240|mus_mus|motif|central (ssRNA)
RNA: GGGAGUUCUACAGUCCGACGAUCUUCUAGUAUAUGAUUCAUCCUGUAAGGAAAUUCCUUUGGAAAAGCAUAUGAAAAUCGGGUUUUUAAUACAGAAGUAGUAGCAGCAAUCAAUCUUGUAUUUGAGACAACACCAAAUUCCUCCAACAGAGGAUUGAGCAUCA
B8: chr3:49547525:49547526:-_ENSMUSG00000037892_ENSMUST00000035931|mus_hu|motif|central (ssRNA)
RNA: GGGAGUUCUACAGUCCGACGAUCGUUCUUAUACUAAAAAUAAAAGCAAAAAUAUGAGAUCAUGCACUGGAGACAAAAGCGGAAAAUGAAUAGUUAUAACAAAGAAAGACAAUAUUCCAAAAGAUUAAAAUGUUCAAGUAUUGUCAACAGAGGAUUGAGCAUCA
B9: chr3:49547525:49547526:-_ENSMUSG00000037892_ENSMUST00000035931|mus_hu|FALSE|FALSE (ssRNA)
RNA: B8 RNA with G80U, G81A
B10: chr1:163112212:163112213:-_ENSG00000143248_ENST00000313961|hu_hu|hu_hu_hu_mus_False|1_18 (ssRNA)
RNA: GGGAGUUCUACAGUCCGACGAUCUUUUAUUAUCAGUAAGAGUGAGUUACAUACUAGGCAAAGUAUUGGAUACAAUAAUCAGGAAACAAACACUAUUGGUCCAGAAUUUAAAACUUUUGGGAUAAAUUGCUGGCACAGGAUUUACAACAGAGGAUUGAGCAUCA
B11: chr1:154935262:154935263:-_ENSG00000160691_ENST00000448116|hu_hu|FALSE|FALSE (ssRNA)
RNA: B3 RNA with G81U, G82A
B12: chr5:145543945:145543946:-_ENSG00000133706_ENST00000545646|hu_hu|hu_hu_hu_mus_True|58_98 (ssRNA)
RNA: GGGAGUUCUACAGUCCGACGAUCCUGAACGGCCAGUGGCGGGAAAUAAUCAAGCCAGUGCUCUGCUUCAGAAAACUUUACUAUCUCGUCAUCAGAGAGCCCAAGGGAUUUCAUAAUGUCCCACUGGUACUUAGAAGAUCCUGCCAACAGAGGAUUGAGCAUCA
B13: chrX:20248820:20248821:+_ENSMUSG00000001924_ENSMUST00000001989|mus_mus|mus_mus_mus_hu_True|78_78 (ssRNA)
RNA: GGGAGUUCUACAGUCCGACGAUCGGCGAAGUCCGUCACCACAAAGUCAGGUUCUGCCAGUGAUGCUACCAAGGAUUUAAAGCUAAUCUUCUUAGGUACUUUGACCUGACUGACGAUGCCUCCACGGAUGUAGUCGGAGAAGUUCAACAGAGGAUUGAGCAUCA
B14: chr1:66480114:66480115:+_ENSMUSG00000015222_ENSMUST00000024639|mus_hu|mus_mus_mus_hu_True|28_28 (ssRNA)
RNA: GGGAGUUCUACAGUCCGACGAUCUGGCCUGUGGCGGAUGUUCUUCAGAGAGCCACAUUUGGAUGUCACAUGGCUUAGGUCUAUUUUCUUGGUAACAAUUUGUACCUGACCCCCCUUAGGCUGGUAUUUGAUGUUGUCUGUUGACAACAGAGGAUUGAGCAUCA
B15: chrX:100668055:100668056:+_ENSG00000126945_ENST00000316594|hu_mus|FALSE|FALSE (ssRNA)
RNA: GGGAGUUCUACAGUCCGACGAUCGAGCUCUACAUAGCUAUGAUCAUAAGCUCCUCCACUUGUCCCUGCGGUAGAAUUCAAGAAGAGCUCCACAUAUCUGUGUUGCAUAUUUGCUUUAUCUUUUGCCAUAGCUGCCACAGCGUCCAACAGAGGAUUGAGCAUCA
B16: chr12:118471567:118471568:-_ENSG00000176871_ENST00000315436|hu_hu|motif|central (ssRNA)
RNA: GGGAGUUCUACAGUCCGACGAUCGCACUUGGCCAACAUCGAAGCAACUCUGACCACAGCAGGAGAGAACUUGAACCAAUGCGGCCACUGCAUCAGAAACACAAGGAUAGGUACUAGGCAGAAGCCAUCGUUCCCAGCGGAGGGCAACAGAGGAUUGAGCAUCA
B17: chr5:128448638:128448639:+_ENSG00000066583_ENST00000173527|hu_mus|hu_hu_hu_mus_False|18_48 (ssRNA)
RNA: GGGAGUUCUACAGUCCGACGAUCGGCACUCGCCUUAAUUAGGUUCUGAAUUUCCUUGAACUUCGGGUGGUCUUUGUCAGCCACCAGCUGAAGCAGAACAGCCUCACUAGUGGUCACUAUGAUCCCGGUGCGGGCAAGACGCUCCAACAGAGGAUUGAGCAUCA
B18: chr16:68260615:68260616:+_ENSG00000072736_ENST00000346183|hu_hu|FALSE|FALSE (ssRNA)
RNA: GGGAGUUCUACAGUCCGACGAUCGAAACAAGAGAGCCUGCUGCAUUCACACUCAAAGCACCCAUCAUAUAAAAGUAUCCUAGUUAAAUAUAAAAAGCAAAGUUCAUUUCCCCAAAGCUCAAACAGCCUAUGCUGCUCCUGUUCCAACAGAGGAUUGAGCAUCA
B19: chr1:157160411:157160412:-_ENSMUSG00000026469_ENSMUST00000027741|mus_mus|FALSE|FALSE (ssRNA)
RNA: GGGAGUUCUACAGUCCGACGAUCGAAUUCAAUCAGAAGAAAGCCACCCCGAUAGAUUCUUAUCAAGGGCCAUACAGUUCUAUCUGUUUCAAGUUUAAAUACAGCUGCAAACACAAGGGUAAUAUUCAGCACAAUGAAUAUUCCCAACAGAGGAUUGAGCAUCA
B20: chr1:157160411:157160412:-_ENSMUSG00000026469_ENSMUST00000027741|mus_mus|motif|central (ssRNA)
RNA: B19 RNA with U80G, A81G
B21: chr15:103023242:103023243:-_ENSMUSG00000009575_ENSMUST00000118152|mus_mus|FALSE|FALSE (ssRNA)
RNA: GGGAGUUCUACAGUCCGACGAUCAACUAGCAGCAUUGAUGAGGGGUUAAGGGAUUGGGGACAGAAACUCACCAAGGUCACUAAGUACUUCCAAACUUGGAAGUAGCUCAGUGAGGGCUAAAAAAACUUCGACUGAAGGUAUCCCAACAGAGGAUUGAGCAUCA
B22: chr17:35975164:35975165:-_ENSMUSG00000001525_ENSMUST00000001566|mus_hu|FALSE|FALSE (ssRNA)
RNA: GGGAGUUCUACAGUCCGACGAUCGGAAUGCGCCCCAGAGGCUGGAGCAGCGAGGUGCAAACGCGACGGCAGGAAGGUUCUGAGAGGGAGAAAGGAGAGGGGAGGGCGCGGAGGGAAAGCAGGCUGGGCGGGGCGCGCGUGCGCCAACAGAGGAUUGAGCAUCA
B23: chr14:67424093:67424094:-_ENSMUSG00000022048_ENSMUST00000022629|mus_mus|FALSE|FALSE (ssRNA)
RNA: GGGAGUUCUACAGUCCGACGAUCGGAGACCGAGUGCAGGGGGCCCAAGAGGAAGCCCCAGGAACUGGCUGCCCACAGCAACUAUCACAGGCUCUUUAAAAAAAAAAAAAAUGGAAGAAAGGAAGUCUCAGAAUGUCCUCAGGUCAACAGAGGAUUGAGCAUCA
B24: chr14:67424093:67424094:-_ENSMUSG00000022048_ENSMUST00000022629|mus_mus|motif|central (ssRNA)
RNA: B23 RNA with U82G, A83G
B25: chr1:26230221:26230222:-_ENSG00000117632_ENST00000374291|hu_mus|FALSE|FALSE (ssRNA)
RNA: GGGAGUUCUACAGUCCGACGAUCCUGGAUUUCCUCCAGGGAAAGGUCCUUCUUCUUUGGGGGGGAAAGGGGGAAAUCGGGGACAGAUUCUUUUGACCGAGGGCUGAGAAUCAGCUCAAAAGCCUGGCCUGAAGCGCGCUUCUCCAACAGAGGAUUGAGCAUCA
B26: 72187872_72187992_6815_3pUTR_ENSG00000148730_ENST00000373218|human|control|control (ssRNA)
RNA: GGGAGUUCUACAGUCCGACGAUCGAGUGUCCUCUGGGCUCUUCAAGACACCUUCUUUAAGGUUUACCCCUGGAGUAGCAGAGGGUCUCCUCACCCAGGUGGAAAGAGAUGGGCUCCAUCUGCAGAUGAAGGAAAGGCACUGGCCAACAGAGGAUUGAGCAUCA
B27: chr5:145543945:145543946:-_ENSG00000133706_ENST00000545646|hu_hu|hu_hu_hu_mus_True|48_48 (ssRNA)
RNA: B12 RNA with C39U, U78C, C84G, G87U, G96C

Each binder was assayed against T1, UNK ZnF1-3 (assay: nsRBNS (natural sequence RNA bind-n-seq); RBNS binding buffer (assumed for nsRBNS): 25 mM Tris pH 7.5, 150 mM KCl, 3 mM MgCl2, 0.01% Triton X-100, 500 ug/ml BSA, 20 U/ml SUPERase-In, 4 C; UNK is unkempt and MSI1 is Musashi-1; names of the RNAs are library labels; protein concentration not given here; high values mean tight binding).
In the case of B1, the binding signal is reported as 1.02 enrichment R. Binder B2 has a binding signal of 3.42 enrichment R. With B3 the binding signal was 3.69 enrichment R. Work on B4 yielded a binding signal of 1.91 enrichment R. With B5 the binding signal was 8.3 enrichment R. B6 gave a binding signal of 0.585 enrichment R. For B7, the binding signal was 0.985 enrichment R. B8 was tested, and the binding signal was 3.95 enrichment R. B9 showed a binding signal of 4.56 enrichment R. B10 was tested, and the binding signal was 1.27 enrichment R. In the case of B11, the binding signal is reported as 3.55 enrichment R. B12 showed a binding signal of 1.23 enrichment R. B13 showed a binding signal of 0.842 enrichment R. With B14 the binding signal was 0.629 enrichment R. Work on B15 yielded a binding signal of 1 enrichment R. Binder B16 has a binding signal of 1.61 enrichment R. With B17 the binding signal was 0.517 enrichment R. Binder B18 has a binding signal of 4.02 enrichment R. In the case of B19, the binding signal is reported as 0.961 enrichment R. Work on B20 yielded a binding signal of 0.944 enrichment R. Binder B21 has a binding signal of 1.71 enrichment R. Binder B22 has a binding signal of 2.69 enrichment R. For B23, the binding signal was 3.82 enrichment R. Binder B24 has a binding signal of 4.34 enrichment R. With B25 the binding signal was 0.676 enrichment R. Work on B26 yielded a binding signal of 1.96 enrichment R. With B27 the binding signal was 1.07 enrichment R.
